MITF primary – blocks human microphthalmia-associated transcription factor. AlphaScreen MITF homodimerization, bead proximity signal. O75030. AID 1259374. 650,000 tested, 0.91% active. inhibition, % at 2.6 µM; in the data active means inhibition above about 50%
Target sequence (O75030 whole entry, looked up): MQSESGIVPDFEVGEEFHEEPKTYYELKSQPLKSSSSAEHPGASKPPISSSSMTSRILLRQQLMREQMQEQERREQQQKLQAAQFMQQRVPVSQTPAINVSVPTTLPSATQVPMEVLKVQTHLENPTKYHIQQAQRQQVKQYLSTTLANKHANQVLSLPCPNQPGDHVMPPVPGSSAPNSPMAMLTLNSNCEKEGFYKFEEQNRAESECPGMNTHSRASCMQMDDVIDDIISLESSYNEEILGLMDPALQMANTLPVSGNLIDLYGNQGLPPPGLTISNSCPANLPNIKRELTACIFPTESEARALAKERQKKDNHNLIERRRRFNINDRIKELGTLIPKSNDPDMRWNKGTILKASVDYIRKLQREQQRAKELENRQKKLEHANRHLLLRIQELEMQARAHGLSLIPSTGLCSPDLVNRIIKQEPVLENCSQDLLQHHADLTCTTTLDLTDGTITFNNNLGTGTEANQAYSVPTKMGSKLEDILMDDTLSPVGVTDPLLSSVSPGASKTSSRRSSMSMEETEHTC
FBW7 act – activators of human E3 ligase FBW7; AlphaScreen FBW7–phospho-cyclin E peptide binding, activator screen; 650,000 tested, 0.13% active; normalized activity (activation), % at 26.1 µM; Q969H0; in the data active means normalized activity above about 1.9%;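 further: purified mutant Fbw7 with reduced substrate affinity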
TEAD-YAP block – TEAD-YAP interaction inhibition; HEK-TIYL cells, TEAD-Gal4/YAP UAS-luciferase luminescence; inhibition, % at 9.12 µM; 640,000 tested, 1.4% active; in the data active means inhibition above about 32%
GPR151 ag – activators of human GPR151; Q8TDV0; PathHunter beta-arrestin GPR151 cells, luminescence; activation, % at 11.2 µM; 650,000 tested, 1% active; in the data active means activation above about 4.9%
Of the large screens only hits and unclear results are named; the others gave an inactive call; ! = not active in a repeat. A selection: hits, their analogues and other compounds. The true share with any hit is near 3.4%.

Oc1c(C(c2ccccn2)N2CCCCC2)ccc2cccnc12 (stereo not drawn)	MITF primary 99, TEAD-YAP block 39
O=C(Oc1cccnc1)c1ccco1	none
CC(=O)/C=C/c1ccc(-c2ccc([N+](=O)[O-])cc2)o1	none
CC(=O)Nc1ccc(Nc2nc(Nc3ccccn3)nc3c2ncn3-c2ccccc2)cc1	TEAD-YAP block 56
O=S(=O)(NCCC1=CCCCC1)c1ccc(-n2cccn2)cc1	none
CCOc1ccc(NC(=O)CN2C(=O)C(C)SC(C)C2=O)cc1 (stereo not drawn)	none
CCOC(=O)c1cccc(NC(=O)CCC2CCCCC2)c1	FBW7 act 2.1
COc1cccc(C2c3c(oc4ccc(C)cc4c3=O)C(=O)N2CCN2CCOCC2)c1 (stereo not drawn)	none
CCOc1cc(-c2nnc(SCC(=O)NCc3ccccc3)nc2-c2ccc(OC)c(OCC)c2)ccc1OC	TEAD-YAP block 52.4
CCOc1ccc2[nH]cc(C(=O)NCc3cccnc3)c(=O)c2c1	TEAD-YAP block 41
Oc1ccc(/C=C/c2ccc3ccccc3n2)cc1	TEAD-YAP block 84.7
CC1(C)Cc2c(sc(NC(=O)c3ccccc3)c2C(=O)O)CO1	TEAD-YAP block 47
CC(=O)Nc1ccc(Nc2nc(-c3ccc(C(=O)N4CCN(C)CC4)cc3)nc3c2ncn3C2CCCCC2)cc1	none
CCOC(=O)c1cc2c(N)[nH]nc2[nH]c1=O	none
CC1=C(C(=O)OC2CCCCC2)C(c2cccc(Br)c2)NC(=O)N1 (stereo not drawn)	none
CCc1ccc(NC(=O)C(CC)Sc2nc3ccsc3c(=O)n2NC(=O)c2cccc(OC)c2)cc1 (stereo not drawn)	none
Cc1ccc(-c2csc3nc[nH]c(=O)c23)cc1	none
COc1cccc(N2C(=O)C3C4c5ccccc5C(c5ccccc54)C3C2=O)c1 (stereo not drawn)	none
O=C(Nc1nc(-c2cccc3ccccc23)cs1)c1cc([N+](=O)[O-])ccc1Cl	TEAD-YAP block 44
CN1CCN(C(=S)C(=O)NCc2ccc3c(c2)OCO3)CC1	none
CCOC(=O)c1ccc(Nc2cc(OC)c([N+](=O)[O-])nc2[N+](=O)[O-])cc1	TEAD-YAP block 67
Cc1csc(-c2cnc3ccc(NCCCO)nn23)c1	TEAD-YAP block 34
COc1cc(-c2nc(Nc3ccccc3Cl)c3ccccc3n2)cc(OC)c1OC	none
CCOC(=O)C1=C(C)N=c2s/c(=C\c3ccc(-c4ccc(C(=O)O)cc4)o3)c(=O)n2C1c1ccccc1OC (stereo not drawn)	none
Cc1ccc(NC(=S)NC(=O)c2cccs2)c([N+](=O)[O-])c1	none
CCOC(=O)C1=C(C)N=c2s/c(=C\c3ccc(OC)cc3)c(=O)n2C1c1ccccc1OC (stereo not drawn)	none
Oc1c(CN2CCC(Cc3ccccc3)CC2)cc(Cl)c2cccnc12	MITF primary 60, TEAD-YAP block 60
CN(C)CP(=O)(O)CCc1ccccc1	FBW7 act 5.1
Cc1cc(=O)[nH]c(NC2CCN(C(=O)N3c4ccccc4Sc4ccccc43)CC2)n1	TEAD-YAP block 56
CCOc1ccc2nc(NC(=O)C3CCN(c4nccc(C)n4)CC3)sc2c1	none
N#CC1=C(N)OC2=C(C(=O)CC(c3ccccc3)C2)C1c1ccc([N+](=O)[O-])s1 (stereo not drawn)	none
CCOC(=O)C1=C(CC)OC(N)=C(C#N)C1c1ccc2ccccc2c1 (stereo not drawn)	none
O=C1CCCN1CCCNc1nc(NCCCN2CCCC2=O)c2ncn(C3CCCCC3)c2n1	none
CCOC(=O)c1ccc(NS(=O)(=O)c2coc(C(N)=O)c2)cc1	none
Oc1ccc(CCNc2nc(Nc3ccccn3)nc3c2ncn3-c2ccccc2)cc1	TEAD-YAP block 34.2
Cc1cc(C(=O)COc2ccc(-c3nnco3)cc2)c(C)n1CC1CCCO1 (stereo not drawn)	none
N#Cc1ccc(/C=N/NC(=S)N/N=C/c2ccc(C#N)cc2)cc1	none
CCN(CC)c1ccc2cc(-c3ccccn3)c(=O)oc2c1	FBW7 act 2.7, TEAD-YAP block 93
COc1ccc2cc3c(N)nn(C(=O)Cc4c[nH]c5ccccc45)c3nc2c1	TEAD-YAP block 75
CN1CCNC(=O)C1CC(=O)N1CCN(C(c2ccccc2)c2ccccc2)CC1 (stereo not drawn)	none
N#CC1=C(N)OC2=C(C(=O)CC(c3ccccc3)C2)C1c1c(Cl)cccc1[N+](=O)[O-] (stereo not drawn)	TEAD-YAP block 41
COc1ccccc1C(=O)Nc1ccc(-c2cn3cccc(C)c3n2)cc1	none
CCN(CC)S(=O)(=O)c1cccc(C(=O)Oc2cccc(NC(=O)c3ccc(OC)cc3)c2)c1	TEAD-YAP block 66
Cc1nc2c3ccccc3nc(SCC(=O)Nc3cc(C)[nH]n3)n2n1	TEAD-YAP block 56
O=C(OC1CCOC1=O)c1ccc(S(=O)(=O)N2CCCC2)cc1 (stereo not drawn)	none
O=C(O)c1ccc(N/N=C/c2cccnc2)cc1	TEAD-YAP block 33
CCOc1ccc(-c2nc3n(n2)C(c2ccccc2Cl)C(C(N)=O)=C(C)N3)cc1 (stereo not drawn)	none
O=C(NN1CCOCC1)c1ccc(C(=O)c2ccccc2)cc1	none
O=C(CCCCn1c(=O)c2ccccc2n(Cc2ccccc2)c1=O)NCc1cccs1	TEAD-YAP block 38
N[C@H](C(=O)O)[C@H](O)c1ccc(O)c(O)c1	MITF primary 54.2
Cc1ccc(NC(=O)c2cccc(Br)c2)c(Br)c1	FBW7 act 2.5
CC(C)n1cnc2c(NC3CCN(Cc4ccccc4)CC3)nc(N3CCCC3CO)nc21 (stereo not drawn)	TEAD-YAP block 36.4
CCc1ccccc1NC(=O)Cn1nnc(-c2nc(-c3ccccc3)no2)c1N	none
COc1cc(/C=C2\C(=O)ON=C2C)ccc1O	MITF primary 60
COc1ccc(-c2nsc3c(N4CCCC(C)C4)ncnc23)cc1 (stereo not drawn)	TEAD-YAP block 86
COCCOC(=O)C1=C(C)NC2=C(C(=O)CC(c3cccs3)C2)C1c1ccc(F)cc1 (stereo not drawn)	TEAD-YAP block 36.4!
CCc1nn2cc(-c3ccc(F)cc3)nc2s1	TEAD-YAP block 40
COC(=O)N/N=C\c1ccc(OC(=O)c2ccco2)cc1	none
COc1cc(/C=C2\C(=O)ON=C2C)ccc1OCCc1ccccc1	TEAD-YAP block 38
CCN(CC)c1cc(-c2ccccn2)nc(-c2ccccc2)n1	none
Clc1ccc(-c2nnc3n2N=C(c2ccccc2)CS3)cc1	none
CCOC(=O)c1c(N)sc(C(=O)Nc2ccc3c(c2)OCO3)c1C	TEAD-YAP block 79
COc1ccc(Br)cc1/C=C\C(=O)c1ccc(OS(C)(=O)=O)cc1	none
Cc1ccc(-c2nc3ccccc3c(=O)[nH]2)cc1	none
O=C(O)CNc1nc2nc[nH]c2c(=O)[nH]1	none
O=C(N/N=C/c1ccc(O)c(O)c1O)c1cccnc1	MITF primary 79
COc1ccc(S(=O)(=O)Oc2cc(C)cc(C)c2CN2CCOCC2)cc1	TEAD-YAP block 37
COc1ccc(Nc2nc3ccc([N+](=O)[O-])cc3nc2Nc2ccc(OC)cc2)cc1	none
CC(C)N1CC(O)=C(c2nc(-c3ccc(F)cc3)cs2)C1=N	none
CC(=O)c1c(C)oc2ccc(N(C(C)=O)S(=O)(=O)c3cccc4cccnc34)cc12	TEAD-YAP block 52.4
COc1ccc2cc3cc(C(=O)Nc4cc(OC)c(OC)c(OC)c4)oc3nc2c1	TEAD-YAP block 58
